A number with no mark means an inactive call. Calls follow the shape of the dose curve; as a rule, active = well fitted cell-killing curve with a large enough effect; inconclusive = small, poorly fitted or top-dose-only effect; inactive = flat fitted curve, though single readings scatter.
Test: MultiTox-Fluor Cytotoxicity Assay - LYMP1-003 - Live Cells (AID 962);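 also: 0% = DMSO only and full loss = 92 µM tetraoctylammonium bromide; cytotoxic hits lower the live-cell protease signal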
Details: LYMP1-003 lymphoblastoid cells, MultiTox-Fluor live-cell protease fluorescence; series mostly up to 92.2 µM; activity change, negative = fewer live cells: at the top concentration
Text: NIH Chemical Genomics Center [NCGC]
NIH Molecular Libraries Screening Centers Network [MLSCN]
National Institutes of Environmental Health Sciences [NIEHS]
National Toxicology Program [NTP]
We have developed a 1536-well cell-based assay for quantitative high throughput screening (qHTS) against a number of cell lines to determine in vitro cytotoxicity of small molecules. This particular assay uses a human lymphoblastoid cell line (LYMP1-003) purchased from Coriell Institute.
NCGC Assay Protocol Summary:
The MultiTox-Fluor Cytotoxicity Assay (Promega) is a homogeneous method to simultaneously measure the relative number of live and dead cells in culture by detecting changes in cell membrane integrity. There are two fluorogenic peptide substrates in the assay reagent. Viable cells are determined when the cell-permeant substrate (GF-AFC) enters the cell and is cleaved by protease from live cells resulting in liberated fluorophore. This live-cell protease activity restricted to viable cells is proportional to cell number. The dead cells are determined by using fluorogenic cell-impermeant peptide substrate (bis-AAF-R110) which cleaved by dead cell proteases leaking from damaged cell membrane.
Using the MultiTox-Fluor Cytotoxicity Assay, the relative number of live cells was measured in the lymphoblastoid cell line with complete culture medium following compound treatment for 16 hours. The assay was performed in opaque black Kalypsys 1536-well plates. In the screen, tetraoctylammonium bromide was used as positive control. Library compounds were measured for their ability to cause acute toxicity in the cell line, as reflected by a decrease in live cell protease activity, in a concentration-dependent manner. […] AC50 values were determined from concentration-response data modeled with the standard Hill equation.
qHTS protocol for MultiTox-Fluor Cytotoxicity assay
[Step] [Parameter] [Value] [Description]
1. Reagent; 5 uL; 2500 lymphoblastoid cells/well
2. Time; 5 hr; 37 C incubation
4. Controls; 23 nL; Tetraoctylammonium bromide 6.4pM to 92 uM
5. Time; 16 hr; 37 C incubation
6. Reagent; 5 uL; MuliTox-Fluor Assay reagent
7. Time; 60 min; Room Temperature
8. Detection; live-cell fluorescence (Ex/Em=405/510); EnVision plate reader
Keywords: cell viability, cytotoxicity, lymphoblastoid cell line, fluorescence, NTPHTS, NTPHTS_NCGC, NIEHS, EPA, DSSTox, MLSMR, MLSCN, NIH Roadmap, qHTS, NCGC

Row | Compound | activity change, negative = fewer live cells [%]
1 | CC(=O)NS(=O)(=O)c1ccc(N)cc1 | -8.48
2 | COc1ccc(O)cc1 | -3.15
3 | O=C1c2cccc(O)c2C(=O)c2c(O)cccc21 | -9.49
4 | CCCCCCCC(=O)OCC(COC(=O)CCCCCCC)OC(=O)CCCCCCC | -2.47
5 | CC1CC(OC(=O)c2ccccc2O)CC(C)(C)C1 (configuration not stated) | -4.25
6 | FC(F)(F)C(Cl)Br (configuration not stated) | -5.24
7 | CC(=O)Nc1ccccc1 | -6.04
8 | CC(=O)Nc1cccc(O)c1 | -10.8
9 | CCN(CC)C(=O)c1cccc(C)c1 | -0.146
10 | CCCCOC(=O)c1ccc(N)cc1 | -1.83
11 | CCCC(O)C(CC)CO (configuration not stated) | -4.09
12 | C=CCNC(N)=S | -3.38
13 | O=C(O)CCCCC1CCSS1 (configuration not stated) | 2.18
14 | CC(=O)Nc1ccc(C(=O)O)cc1 | -5.49
15 | O=C(c1ccccc1)C(O)c1ccccc1 (configuration not stated) | -0.678
16 | Cc1cc(C)nc(NS(=O)(=O)c2ccc(N)cc2)n1 | -4.61
17 | Cc1c(N(C)C)c(=O)n(-c2ccccc2)n1C | -3.58
18 | Cc1cc(=O)[nH]c(=S)[nH]1 | -2.29
19 | CCCCCC(N)=O | -0.234
20 | Nc1ccc(S(=O)(=O)c2ccc(N)cc2)cc1 | -2.25
21 | O=C1C(c2[nH]c3ccccc3c2O)=Nc2ccccc21 | -2.15
22 | CC(=O)OCC(COC(C)=O)OC(C)=O | -2.06

Source: PubChem BioAssay (NCATS)
